# Assay results as given in PubChem BioAssay (NCATS).
# Records with an inconclusive call do not appear. Values without a mark were called inactive. Calls follow the shape of the dose curve; as a rule, active = well fitted inhibition curve with a large enough effect; inconclusive = small, poorly fitted or top-dose-only effect; inactive = flat fitted curve, though single readings scatter.
# Target: Calcium and integrin-binding protein 1 (Homo sapiens) (UniProt Q99828)
# Assay: Primary qHTS for Identification of Calcium Integrin Binding Protein 1 (CIB1) Competitor (AID 1508620); also: top concentration of the series differs between compounds
# Details: CIB1-GST / FITC-alphaIIb peptide fluorescence polarization; series mostly up to 114 µM; activity change, negative = inhibition: at the top concentration
# In short: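 Fluorescence polarization competition: GST-tagged CIB1 (1 uM final) preincubated with compound 15 min at room temperature, then FITC-labelled alphaIIb peptide (100 nM final) added. After 15 min at room temperature, polarization read at Ex 480/Em 540.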
# % is scaled to controls: 0 for no effect and ±100 for the full control effect.
# Calcium and integrin-binding protein 1 (Homo sapiens), sequence (Q99828 whole entry, looked up): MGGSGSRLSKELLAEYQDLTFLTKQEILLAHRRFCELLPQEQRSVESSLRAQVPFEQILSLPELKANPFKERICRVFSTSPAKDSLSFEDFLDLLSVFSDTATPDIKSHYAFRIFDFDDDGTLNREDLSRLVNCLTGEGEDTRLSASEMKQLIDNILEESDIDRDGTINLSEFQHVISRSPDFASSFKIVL
row,SMILES,"activity change, negative = inhibition"
1,COc1cc(O)c2c(c1)C1OC1C[C@H](O)[C@H](O)C(=O)/C=C\C[C@H](C)OC2=O (some centres not stated),-6.08%
2,CCC(C(C)O)n1ncn(-c2ccc(N3CCN(c4ccc(OCC5COC(Cn6cncn6)(c6ccc(F)cc6F)C5)cc4)CC3)cc2)c1=O (configuration not stated),0.0229%
3,Cn1ncc2cc(-c3cnc(N)c(Cl)c3N3CCC4(CCNC4=O)CC3)ccc21,-1.97%
4,CNC(=O)COC(=O)N1CCC(CCc2ccc(Cl)cc2)CC1,-3.28%
5,CC(C)CCNC(=O)[C@H](CC(C)C)NC(=O)[C@H]1O[C@@H]1C(=O)O,-2.11%
6,CC(C)(C)NC(=O)[C@H]1CC[C@H]2[C@@H]3CC[C@H]4NC(=O)CC[C@]4(C)[C@H]3CC[C@]12C,1.32%
7,C=C(C)C(=O)O[C@H]1C[C@@](C)(O)C2(O)CCC(C)(/C=C3/OC(=O)C(COC)=C31)O2 (some centres not stated),-8.25% [at 57.7 µM]
8,CC(C)(CO)c1cc2cc(NC(=O)C3(c4ccc5c(c4)OC(F)(F)O5)CC3)c(F)cc2n1CC(O)CO (configuration not stated),-0.578%
9,C[C@@H]1O[C@@H](O[C@H]2[C@H](O[C@H]3CC[C@@]4(C)C(CC[C@]5(C)C4C=C[C@]46OC[C@@]7(CCC(C)(C)C[C@H]74)[C@@H](O[C@@H]4O[C@@H](C)[C@H](O)[C@@H](O)[C@H]4O)C[C@]65C)[C@]3(C)CO)O[C@H](CO)[C@@H](O)[C@@H]2O[C@@H]2O[C@H](CO)[C@@H](O)[C@H](O)[C@H]2O)[C@H](O)[C@H](O)[C@H]1O (some centres not stated),3% [at 30.2 µM]
10,CC(CCC1(O)OC2CC3C4CC=C5CC(O[C@@H]6O[C@H](CO)[C@@H](O[C@@H]7O[C@@H](C)[C@H](O)[C@@H](O)[C@H]7O)[C@H](O)[C@H]6O[C@@H]6O[C@@H](C)[C@H](O)[C@@H](O)[C@H]6O)CCC5(C)C4CCC3(C)C2C1C)CO[C@@H]1O[C@H](CO)[C@@H](O)[C@H](O)[C@H]1O (some centres not stated),1.08% [at 30.2 µM]
11,CC(C)C(C)C(O)C1CC23CC(=O)C4(O)C(=C2CCC3C1C)C=CC1(O)CC(O)CCC14C (configuration not stated),0.24% [at 57.7 µM]
12,CC(C)=CCCC1(C)C2CCC1(C)C(O)C2 (configuration not stated),3.96%
13,CC1(C)CCCC2(C)C1C(OC(=O)/C=C/C=C/C=O)C=C1COC(=O)C12O (configuration not stated),-8.09% [at 57.7 µM]
14,NS(=O)(=O)c1ccc(N2N=C(c3ccccc3)CC2c2ccccc2)cc1 (configuration not stated),-2.35%
15,C=C(C(=O)O)[C@@H]1CC=C(CCC(C)=O)[C@@H](C)CC1,-5.39%
16,COc1cc(N2CCC(O)CC2)ccc1Nc1nc(Nc2ccccc2S(=O)(=O)C(C)C)c2[nH]cnc2n1,-4.66%
17,O=C(NCc1nc2ccccc2c(=O)n1-c1ccc(F)cc1)Nc1ccc(Cl)c(C(F)(F)F)c1,-3.59%
